# The panel holds about 79,000 compounds, 15% with a hit somewhere; the sample as a whole holds those more often. Unmarked numbers belong to inactive results. Activity calls are given as the source filed them. Cut-off read from the data, not from the text of the source: active = growth inhibition above about 70%; inactive = the rest. Where a SMILES comes first, the peptide text is derived from it. The star is where a group is joined. Cbz = O=C(OCc1ccccc1)*; Bn = c1ccc(C*)cc1
# Columns and labels:
# [1] = NCI Yeast Anticancer Drug Screen. Data for the rad50 strain (AID 155);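 note: 0% = growth of vehicle-only cultures of the same strain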; settings: S. cerevisiae rad50 strain growth inhibition; at 50.0 µM; hits give high values
# Method in brief: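 DNA repair mutant yeast, compound exposure, growth read-out; inhibition is taken relative to vehicle.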
# [2] = NCI Yeast Anticancer Drug Screen. Data for the mec2-1 strain (AID 157); settings: S. cerevisiae mec2-1 strain, at 50.0 µM, hits give high values
# Method in brief: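 mec2-1 yeast strain, carrying an alteration in DNA damage repair or cell cycle control, was exposed to compounds; growth inhibition was measured relative to vehicle-treated controls.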
# [3] = NCI Yeast Anticancer Drug Screen. Data for the sgs1 mgt1 strain (AID 161);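 note: 0% = growth of cultures given vehicle only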; settings: S. cerevisiae sgs1 mgt1 strain, at 50.0 µM, hits give high values
# Method in brief: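 Growth of a repair-deficient yeast mutant was monitored after compound treatment and expressed as inhibition relative to vehicle-treated cultures.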
# [4] = NCI Yeast Anticancer Drug Screen. Data for the cln2 rad14 strain (AID 165);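 note: 0% = growth equal to vehicle treated cultures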; settings: S. cerevisiae cln2 rad14 strain, at 50.0 µM, hits give high values
# Method in brief: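 Yeast carrying cln2 and rad14 alterations (cell cycle control and DNA damage repair) were exposed to compounds. Growth inhibition was measured against vehicle-treated controls.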
# [5] = NCI Yeast Anticancer Drug Screen. Data for the bub3 strain (AID 167); settings: S. cerevisiae bub3 mutant strain, at 50.0 µM, hits give high values
# Method in brief: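 In this screen, a yeast mutant lacking normal mitotic checkpoint function is challenged with compound. Relative growth versus vehicle gives the inhibition value.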
# [6] = NCI Yeast Anticancer Drug Screen. Data for the mlh1 rad18 strain (AID 175); settings: S. cerevisiae mlh1 rad18 strain growth inhibition; at 50.0 µM; hits give high values
# Method in brief: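 Growth inhibition of the yeast strain was measured after compound exposure and expressed relative to vehicle-treated controls. The strain carries defined defects in DNA damage repair.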
Compound,growth inhibition [1],growth inhibition [2],growth inhibition [3],growth inhibition [4],growth inhibition [5],growth inhibition [6]
C=CCOC/C=C\CCOCC/C=C/COCC=C (tested in a mixture with another compound),5%,1.3%,6.25%,-13.6%,2.45%,2.35%
CC(/C=N\NC(=S)SCc1ccccc1)=N/N=C(N)N,52.4%,50.2%,57.2%,-3.7%,52.9%,64.6%
O=C(CCCCCCCCC(=O)OCCCn1cc(C(=O)NC(=O)OCc2ccccc2)c(=O)[nH]c1=O)OCCCn1cc(C(=O)NC(=O)OCc2ccccc2)c(=O)[nH]c1=O,-28.6%,-41.7%,-25.6%,1.7%,-24.2%,-36.8%
COc1ccc(C2=NOC3COC4C=CC=CC4OCC23)cc1 (stereo not given),-11.4%,-22.1%,-13.6%,-17.9%,-19.4%,-18.6%
NCCCCC(C(=O)NCC(=O)O)N(C(=O)OCc1ccccc1)C(=O)OCc1ccccc1 (stereo not given),-2%,-4.6%,-0.55%,-33.1%,-2.2%,-2.05%
Cc1c(C)c(C(C)O)c(C)c(C(C)O)c1C (stereo not given),4.55%,5.65%,17.6%,21.6%,11.7%,18.6%
O=CC(NC(=O)C(O)C(O)C(O)C(O)CO)C(O)C(O)C(O)CO (stereo not given),-13.2%,6.8%,-1.45%,-40%,-0.95%,1.15%
c1ccc(COC2C3COC(O3)C(OCc3ccccc3)C2OCc2ccccc2)cc1 (stereo not given),11.7%,-1.7%,26.4%,3.2%,17.7%,22.4%
NC1=NC=NCN1c1ccc(N)cc1,1.65%,-2.65%,3.85%,-54.4%,-3.6%,5.7%
CC(C)C(NC(=O)C(CSCc1ccccc1)NC(=O)OCc1ccccc1)C(N)=O (stereo not given) (Cbz-Cys(Bn)-Val-NH2; configuration not given here),8.8%,16.1%,1.6%,-3.65%,-0.9%,30.6%
COc1ccc(C2c3cc4c(cc3OC3(O)CCCC(=O)C23)OCO4)cc1 (stereo not given),-13.2%,15.3%,4.55%,-39.3%,20.6%,-7.4%
Cc1ccc2ccccc2c1CC(=O)O,28.8%,36.6%,31.5%,31.7%,38.8%,39.2%
Cc1ccc(C(C)C)c(OC2OC(C(=O)O)C(O)C(O)C2O)c1 (stereo not given),5.95%,13.9%,-9%,-33.7%,10.9%,-10.4%
O=C1CCCCCCCCC1=O,3.5%,-6.4%,-11.3%,-4.05%,-12.8%,-11.2%
Cc1cc(C)nc(NS(=O)(=O)c2ccc(NC(=O)c3ccncc3)cc2)n1,-7.75%,-17.1%,3.05%,9.55%,-8.25%,-17.1%
O=C(CC[n+]1ccccc1)NCCCCCCNC(=O)CC[n+]1ccccc1,-17.9%,-31.9%,-23.5%,7.5%,-17.4%,-21.9%
NNC(=O)CC(=O)Nc1ccccc1F,-7.9%,-16.9%,-6.4%,7.15%,0.85%,-2.85%
CCC1(CC)C(=O)N=C(c2ccccc2)N1C,-5.55%,-5.75%,8.15%,-16%,-2.3%,-10.7%
O=CNCC1(c2ccccc2)CCNCC1,2.25%,-3.25%,8.05%,-1.7%,4.4%,-4.6%
COC(OC)c1cccc2c1C(=O)CCC1(CC2)OCCCCO1,0.3%,-21.1%,-22.8%,3.6%,-39.9%,-11.2%

Compound,growth inhibition [1],growth inhibition [2],growth inhibition [3],growth inhibition [4],growth inhibition [5],growth inhibition [6]
O=[N+]([O-])c1ccc(CCO)cc1,-4.15%,-26.1%,-6.85%,-15.4%,-10.5%,-4.6%
COC(=O)c1nc(=S)[nH]c(C(=O)OC)c1C(=O)c1cccc2ccccc12,8.6%,34.4%,4.35%,-24.3%,-5.5%,13.1%
COc1cc(C2c3cc4c(cc3OC(N3CCCCC3)C2C)OCO4)cc(OC)c1OC (stereo not given),-13.4%,-20.1%,-18.1%,0.15%,-23.6%,-12.6%
O=[N+]([O-])c1nccn1CCCN=c1c2ccccc2n(O)c2ccccc12,8.9%,-16.4%,-5.85%,-5.8%,-12.7%,-33.4%
O=C1CSC(c2ccccc2)N1O (stereo not given),-11.4%,-5%,-22%,-51.5%,-7.5%,-7.7%
CCCCCN(CCOC(=O)c1ccc([N+](=O)[O-])cc1)CCOC(=O)c1ccc([N+](=O)[O-])cc1,7.5%,4.7%,7.25%,7.8%,-2.6%,7.45%
CC(O)C1CCCCN1 (stereo not given),2.6%,-1.1%,-8.85%,10.4%,14.2%,-0.9%
COc1ccc(N2C(=O)CCC2=S)cc1,-5.35%,8.55%,6.8%,-4.5%,-7.9%,15.5%
O=C(O)c1ccccc1C(NC(=O)N1C(=O)C=CC1=O)NC(=O)N1C(=O)C=CC1=O,29.2%,-5.1%,-2.85%,16.4%,4.8%,12.8%
CCN(CC)CCN=C1Nc2ccccc2N(O)N1,0.55%,-1.5%,11.6%,-23.3%,12.6%,-2.95%
CC1C2(c3ccccc3)C(C(=O)c3ccccc3)NC(c3ccccc3)C12c1ccccc1 (stereo not given),46%,6.35%,28.2%,18.9%,2.2%,34.6%
CONCc1ccc(C(=O)NC(C)C)cc1,-10.6%,-6.75%,-5.95%,-3.65%,-0.3%,-11.8%
CCCCCCSc1ccc([N+](=O)[O-])cc1[N+](=O)[O-],4.95%,-6%,-10.6%,-6.8%,24.9%,-21.1%
COc1ccc(C)c(C2=CCCCC2)c1,4.65%,3.45%,-9.15%,-6.55%,-2.35%,-15.8%
NNC(=O)C(=O)N/N=C(\CCC(=O)Nc1ccc(Cl)cc1)Cc1nc2ccccc2s1,28.2%,28.2%,30.4%,9.65%,12.3%,36.2%
CC(Sc1ncnc2[nH]ncc12)C(N)=O (stereo not given),-22.5%,-16.4%,-18.4%,-6.6%,5%,0.95%
COc1c(C)c(=O)n2c3ccccc3n(C)c2c1C#N,19.5%,10.3%,-18.4%,8.55%,0.85%,14.8%
O=C(O)C(Cc1ccc(O)cc1)N=Cc1nc(-c2ccccc2)oc1O (stereo not given),-3.5%,-3.5%,0.25%,3%,-6.5%,0.7%
Cc1n(C)c(C(O)c2ccccc2)c(Br)[n+]1C (stereo not given),9.3%,1.4%,8.25%,-12.1%,77.7% (active),12.6%
Cc1cc[n+](C2=C([O-])C3=C(C(=O)C2=O)C2c4ccccc4C3c3ccccc32)c(C)c1,98.5% (active),98.7% (active),98.8% (active),98.3% (active),90.2% (active),97.5% (active)
